Assay results taken from PubChem BioAssay (EPA / NIEHS).
Records with an inconclusive call do not appear. Active and inactive are the calls of the source. How the source made its calls, unless noted: active means hit-call score of the fitted dose curve at least 0.9, where 1 is the maximum; inconclusive means response in the unintended direction; inactive means score below 0.9.

Tests used:
[1] = read-out: UDP glucuronosyltransferase (UGT1A6), UGT1A6 (gene 54578); assay: LTEA_HepaRG_UGT1A6: Life Technologies and Expression Analysis (LTEA) Assay for UDP glucuronosyltransferase (UGT1A6) using HepaRG (AID 2283539; active means hit-call score of the fitted dose curve at least 0.9, where 1 is the maximum; inactive means score below 0.9); conditions: mRNA level, 48 h; actives raise or lower the signal
Outline: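 HepaRG, 48 h post-plating switch to serum-free induction medium; chemical 48 h, 100 uM top, half-log x8, duplicate, 0.5% DMSO. Phenobarbital 1mM induction control. UGT1A6 mRNA by TaqMan qRT-PCR; gain/loss fit vs DMSO.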

[2] = read-out: X-box binding protein 1 (XBP1), XBP1 (gene 7494); assay: LTEA_HepaRG_XBP1: Life Technologies and Expression Analysis (LTEA) Assay for X-box binding protein 1 (XBP1) using HepaRG (AID 2283540; active means hit-call score of the fitted dose curve at least 0.9, where 1 is the maximum; inactive means score below 0.9); conditions: mRNA level, 48 h; actives raise or lower the signal
Outline: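 Transcript levels of XBP1, measured by qRT-PCR and normalised to three housekeeping genes, were fitted bidirectionally relative to 0.5% DMSO controls. Human HepaRG cells received eight-point half-log dilutions from 100 uM for 48 h.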

[3] = molecular target: Cellular tumor antigen p53 (Homo sapiens) (UniProt P04637); assay: TOX21_p53_BLA_p2_ratio: Tox21 HCT-116 p53 Agonism Beta-lactamase Assay, Ratio, Phase 2 (AID 2283592)
Cellular tumor antigen p53 (Homo sapiens), sequence (P04637 whole entry, looked up): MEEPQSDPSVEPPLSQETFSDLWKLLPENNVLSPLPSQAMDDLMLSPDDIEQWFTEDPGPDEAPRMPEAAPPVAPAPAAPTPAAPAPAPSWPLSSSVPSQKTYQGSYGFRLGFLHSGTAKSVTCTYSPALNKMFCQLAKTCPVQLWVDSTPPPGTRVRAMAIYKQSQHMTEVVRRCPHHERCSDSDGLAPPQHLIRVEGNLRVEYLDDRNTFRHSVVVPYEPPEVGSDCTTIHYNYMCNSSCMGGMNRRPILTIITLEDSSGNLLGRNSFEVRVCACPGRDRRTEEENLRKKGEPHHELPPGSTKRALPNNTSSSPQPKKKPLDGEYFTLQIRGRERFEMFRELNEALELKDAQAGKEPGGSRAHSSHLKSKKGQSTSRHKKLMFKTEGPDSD
Outline: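 Plated HCT116 p53-bla cells (4000/well) received compound after 5 h, then 16 h at 37C/5% CO2. CCF4-AM added, 2 h RT. Ratio of 460 to 530 nm emission taken as the p53 reporter signal.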

[4] = TOX21_p53_BLA_p3_viability: Viability Assessment in the Tox21 HCT-116 p53 Agonism Beta-lactamase Assay, Phase 3 (AID 2283593);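 further: cells exposed to compound for 16 h before reading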
Outline: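 Cellular ATP was quantified by CellTiter-Glo luminescence, read after 30 min at room temperature. Beforehand, HCT116 cells (4000/well) received compound 5 h post-seeding, 217-fold diluted from DMSO, then incubated 16 h at 37C.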

[5] = TOX21_p53_BLA_p5_viability: Viability Assessment in the Tox21 HCT-116 p53 Agonism Beta-lactamase Assay, Phase 5 (AID 2283600)
Outline: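 Workflow: seed 4000 cells per well, wait 5 h, add compounds (DMSO, 217-fold dilution), incubate 16 h, load CCF4-AM 2 h, add CellTiter-Glo, read luminescence after 30 min.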

[6] = Tanguay_ZF_120hpf_MORT_legacy: (Legacy) Oregon State University Tanguay Lab 120 Hour Post-fertilization zebrafish Assay for Mortality (AID 2283633)
Outline: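 5D WT zebrafish, chorion removed 4 hpf; 1 embryo/well from 6 hpf; static exposure to 120 hpf, 28C, dark, sealed. Final DMSO 0.64%. Readout: binary mortality, brightfield, 24 + 120 hpf; DMSO as negative control.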

[7] = Tanguay_ZF_120hpf_YSE_legacy: (Legacy) Oregon State University Tanguay Lab 120 Hour Post-fertilization zebrafish Assay for Yolk Sac Edema (AID 2283634)
Outline: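 Dechorionate (pronase, 4 hpf) → place one 6 hpf embryo per well → static compound exposure, sealed and foil-covered, 28C, to 120 hpf → record yolk sac edema as present or absent. Final DMSO 0.64%.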

[8] = Tanguay_ZF_120hpf_EYE_legacy: (Legacy) Oregon State University Tanguay Lab 120 Hour Post-fertilization zebrafish Assay for Eye Malformation (AID 2283636);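 further: binary presence or absence of eye malformation scored by brightfield in 120 hpf larvae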
Outline: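 Binary brightfield scoring of eye defects at 120 hpf after static exposure from 6 hpf of single pronase-dechorionated wild-type embryos (28C, 0.64% DMSO). Non-mortality endpoints omitted where embryos died; fit vs DMSO.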

[9] = Tanguay_ZF_120hpf_SNOU_legacy: (Legacy) Oregon State University Tanguay Lab 120 Hour Post-fertilization zebrafish Assay for Snout Malformation (AID 2283637)
Outline: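 Binary snout-malformation call at 120 hpf in wild-type 5D embryos, chorion removed by pronase, under static exposure from 6 hpf at 28C (0.64% DMSO). Embryos dying by 24 or 120 hpf excluded.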

[10] = Tanguay_ZF_120hpf_JAW_legacy: (Legacy) Oregon State University Tanguay Lab 120 Hour Post-fertilization zebrafish Assay for Jaw Malformation (AID 2283638)
Outline: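 Steps: dechorionate 4 hpf embryos (pronase); plate 1/well at 6 hpf; add test chemical, 0.64% DMSO final; seal, cover, hold at 28C statically to 120 hpf; score jaw defect presence/absence microscopically. Dead embryos not scored.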

[11] = ATG_XTT_Cytotoxicity: Cytotoxicity Assessment in the Attagene TRANS-FACTORIAL HepG2 Assay (AID 2283584)
Outline: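 Cells: human HepG2, transiently transfected with MRTU reporter constructs. Exposure 24 h. Readout: XTT, cell number. Baseline/neg ctrl DMSO; loss-of-signal scored.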

[12] = molecular target: Cellular tumor antigen p53 (Homo sapiens) (UniProt P04637); assay: TOX21_p53_BLA_p3_ratio: Tox21 HCT-116 p53 Agonism Beta-lactamase Assay, Ratio, Phase 3 (AID 2283596)
Outline: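 Cells were seeded at 4000/well, rested 5 h at 37C, then dosed with DMSO compound solutions (217-fold dilution) for 16 h. CCF4-AM substrate was loaded for 2 h at room temperature, and the 460/530 nm emission ratio was fitted for gain of signal versus DMSO.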

[13] = TOX21_p53_BLA_p4_viability: Viability Assessment in the Tox21 HCT-116 p53 Agonism Beta-lactamase Assay, Phase 4 (AID 2283597);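 further: hits lower the luminescence signal meaning cytotoxicity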
Outline: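 Readout: ATP luminescence (CellTiter-Glo), measured 30 min after reagent addition at RT. The reagent followed a 2 h CCF4-AM incubation, and the cells had been exposed to compound for 16 h at 37C.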

[14] = molecular target: Cellular tumor antigen p53 (Homo sapiens) (UniProt P04637); assay: TOX21_p53_BLA_p4_ratio: Tox21 HCT-116 p53 Agonism Beta-lactamase Assay, Ratio, Phase 4 (AID 2283601)
Outline: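 Signal is the blue/green (460nm/530nm) ratio of cleaved versus uncleaved CCF4-AM substrate, read after 2 h substrate loading. Cells were HCT116 carrying the p53-responsive beta-lactamase reporter, dosed 16 h at 37C, 5% CO2; CellTiter-Glo measured in parallel.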

[15] = Tanguay_ZF_120hpf_AXIS_legacy: (Legacy) Oregon State University Tanguay Lab 120 Hour Post-fertilization zebrafish Assay for Body Axis Malformation (AID 2283635)
Outline: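 Chorion is removed with pronase at 4 hpf, then single 6 hpf embryos are dosed (final DMSO 0.64%) and held statically at 28C in sealed, foil-covered plates. At 120 hpf body axis malformation is recorded as present or absent.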

[16] = Tanguay_ZF_120hpf_OTIC_legacy: (Legacy) Oregon State University Tanguay Lab 120 Hour Post-fertilization zebrafish Assay for Otic Vesicle Malformation (AID 2283639)
Outline: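 Statically exposed wild-type 5D zebrafish embryos, kept sealed and dark at 28C through 120 hours post fertilization, were examined by brightfield microscopy for otic vesicle defects. Responses were recorded as present or absent and analysed relative to DMSO.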

[17] = molecular target: Cellular tumor antigen p53 (Homo sapiens) (UniProt P04637); assay: TOX21_p53_BLA_p5_ratio: Tox21 HCT-116 p53 Agonism Beta-lactamase Assay, Ratio, Phase 5 (AID 2283599)
Outline: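 Beta-lactamase reporter ratio (blue 460 nm over green 530 nm, 405 nm excitation) after 2 h CCF4-AM loading, in HCT-116 cells exposed 16 h at 37 C to compounds pinned at 217-fold dilution. Increases relative to DMSO baseline scored.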

[18] = Tanguay_ZF_120hpf_PE_legacy: (Legacy) Oregon State University Tanguay Lab 120 Hour Post-fertilization zebrafish Assay for Pericardial Edema (AID 2283640)
Outline: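 Embryos from wild-type 5D adults were staged, then dosed in 0.64% DMSO. They were kept sealed in the dark at 28C until 120 hpf. Pericardial edema was then recorded as present or absent.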

[19] = LTEA_HepaRG_LDH_cytotoxicity: Cytotoxicity Assessment in the Life Technologies and Expression Analysis (LTEA) Assay (AID 2283563)
Outline: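 Cells were thawed and plated for 48 h. Medium was then replaced with serum-free induction medium. Chemicals (8 half-log points, maximum 100 uM, 0.5% DMSO) were added in duplicate for 48 h, after which spent medium was assayed for LDH.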

[20] = TOX21_p53_BLA_p2_viability: Viability Assessment in the Tox21 HCT-116 p53 Agonism Beta-lactamase Assay, Phase 2 (AID 2283591);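 further: compound exposure lasted 16 h at 37 °C; actives lower the ATP signal meaning cytotoxicity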
Outline: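 Cytotoxicity readout: CellTiter-Glo ATP luminescence, 30 min at room temperature, after the beta-lactamase read. Cells were HCT116 exposed 16 h at 37C to compounds pin-transferred at 217-fold dilution from DMSO stocks.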

Measured: outcome

O=C(O)CCN(C1(C(=O)NO)CCCC1)S(=O)(=O)c1ccc(Oc2ccc(F)cc2)cc1
inactive: [1] | [2] | [3] | [4] | [5] | [6] | [7] | [8] | [9] | [10]

O=C1CCC(N2C(=O)c3ccccc3C2=O)C(=O)N1 (stereo not drawn)
not listed: [4] | [7] | [8] | [10] | [17] | [18] | [19] | [20]
inactive: all other assays above

CC(=O)OCCC(C)C
not listed: [4] | [5] | [19] | [20]
inactive: all other assays above

CC(C)=CCC/C(C)=C\CO
not listed: [5] | [9] | [15] | [17] | [19] | [20]
inactive: all other assays above

CCCCCCCCCCCCCCCO
not listed: [1] | [5] | [7] | [12] | [13] | [14] | [20]
inactive: all other assays above

CC(C)CC(C)(O)C#CC(C)(O)CC(C)C (stereo not drawn)
not listed: [1] | [9] | [17] | [20]
inactive: all other assays above

COCCOCCOCCOC
not listed: [1] | [4] | [7] | [12] | [14] | [15] | [16] | [20]
inactive: all other assays above

C=CCCCCCCCCC(=O)O
not listed: [4] | [7] | [12] | [16] | [19]
inactive: all other assays above

CC1=CC(=O)CC(C)(C)C1
not listed: [7] | [10] | [11] | [12] | [19]
inactive: all other assays above
